The values that follow come from PubChem BioAssay (NCATS).

For some of these results: Entries with a potency or affinity are not part of this list. Calls of active or inactive are those of the source.

The conditions of one test: Ebola virus entry reporter assay, green channel fluorescence.
For the molecule `CC(C)[C@H](N)C(=O)OCC(CO)OCn1cnc2c(=O)[nH]c(N)nc21` (some centres undefined), the result was inactive.

In the case of `CC(C)C[C@H](CN)CC(=O)O`, the molecule was called inactive.

Turning to `CCCCCN(C)CCC(O)(P(=O)(O)O)P(=O)(O)O`, the molecule was called inactive.

Consider `CC(C)c1nc(N(C)S(C)(=O)=O)nc(-c2ccc(F)cc2)c1/C=C/C(O)CC(O)CC(=O)O` (centres undefined), for which the molecule was classed as inactive.

In the case of `CCOC(=O)CCC(=O)O[C@H]1[C@H](O[C@@H]2[C@@H](C)[C@H](O[C@H]3C[C@@](C)(OC)[C@@H](O)[C@H](C)O3)[C@@H](C)C(=O)O[C@H](CC)[C@@](C)(O)[C@H](O)[C@@H](C)C(=O)[C@H](C)C[C@@]2(C)O)O[C@H](C)C[C@@H]1N(C)C`, the outcome was inactive.

In the case of `COc1cc([C@@H]2c3cc4c(cc3[C@@H](O[C@@H]3O[C@@H]5CO[C@@H](C)O[C@H]5[C@H](O)[C@H]3O)[C@H]3COC(=O)[C@H]23)OCO4)cc(OC)c1O`, the molecule was called inactive.

As to `Nc1nc2[nH]cc(CCc3ccc(C(=O)N[C@@H](CCC(=O)O)C(=O)O)cc3)c2c(=O)[nH]1`, the call was inactive.

The conditions of the next test: Ebola virus entry cell assay, ratio channel.
With `Cc1onc(-c2ccccc2)c1C(=O)N[C@@H]1C(=O)N2[C@@H](C(=O)O)C(C)(C)S[C@@H]12`, the result was inactive.

As for `O=P(O)(O)C(Sc1ccc(Cl)cc1)P(=O)(O)O`, the result was inactive.

Consider `CC[C@H](C)C(=O)O[C@H]1C[C@H](O)C=C2C=C[C@H](C)[C@H](CC[C@@H](O)C[C@@H](O)CC(=O)O)[C@H]21`, for which the outcome was inactive.

Take `CSCC[C@H](NC(=O)[C@H](Cc1ccc(OS(=O)(=O)O)cc1)NC(=O)[C@@H](N)CC(=O)O)C(=O)NCC(=O)N[C@@H](Cc1c[nH]c2ccccc12)C(=O)N[C@@H](CCSC)C(=O)N[C@@H](CC(=O)O)C(=O)N[C@@H](Cc1ccccc1)C(N)=O`: the outcome was inactive.

Consider `COc1ccc2c(c1)C13CCCC[C@@H]1C(C2)N(C)CC3` (some centres undefined), for which the result was inactive.

Take `COc1cc([C@@H]2c3cc4c(cc3[C@@H](O[C@@H]3O[C@@H]5CO[C@@H](c6cccs6)O[C@@H]5[C@H](O)[C@@H]3O)[C@H]3COC(=O)[C@H]23)OCO4)cc(OC)c1O`: the outcome was inactive.

With `CC(C)[C@H](N)C(=O)OCC(CO)OCn1cnc2c(=O)[nH]c(N)nc21` (some centres undefined), the outcome was inactive.

As for `CC=CC1=C(C(=O)O)N2C(=O)[C@H](NC(=O)[C@H](N)c3ccc(O)cc3)[C@@H]2SC1`, the outcome was inactive.

With `OC[C@H]1O[C@@H](n2cnc3c2NC=NC[C@H]3O)C[C@@H]1O`, the result was inactive.

For the molecule `CN1CCN2c3ncccc3Cc3ccccc3C2C1` (centres undefined), the result was inactive.

As to `NC(=O)[C@@H]1CCCN1C(=O)[C@H](Cc1cnc[nH]1)NC(=O)[C@@H]1CCC(=O)N1`, the result was inactive.

For the molecule `CO/N=C(\C(=O)N[C@@H]1C(=O)N2C(C(=O)O)=C(COC(C)=O)CS[C@H]12)c1csc(N)n1` (stereo in doubt), the result was inactive.

Turning to `CCCCC[C@H](O)/C=C/[C@@H]1[C@H]2C/C(=C/CCCC(=O)O)O[C@H]2C[C@H]1O`, the outcome was inactive.

For `COCC1=C(C(=O)OC(C)OC(=O)OC(C)C)N2C(=O)[C@@H](NC(=O)/C(=N\OC)c3csc(N)n3)[C@H]2SC1` (some centres undefined), the result was inactive.

As for `NCCCCCC(=O)O`, the result was inactive.

Turning to `CCN(CC)CC#CCOC(=O)C(O)(c1ccccc1)C1CCCCC1` (centres undefined), the outcome was inactive.

`CC(C)C[C@H](CN)CC(=O)O`: the result was inactive.

Turning to `CN[C@@H](C)Cc1ccccc1`, the result was inactive.

In the case of `C=C1C(=C/C=C2\CCC[C@]3(C)[C@@H]([C@H](C)CCCC(C)(C)O)CC[C@@H]23)C[C@@H](O)C[C@@H]1O`, the outcome was inactive.

Consider `C=C[C@H]1CN2CC[C@H]1C[C@H]2[C@H](O)c1ccnc2ccc(OC)cc12`, for which the outcome was inactive.

Turning to `CCCCCN(C)CCC(O)(P(=O)(O)O)P(=O)(O)O`, the outcome was inactive.

With `CC(C)c1nc(N(C)S(C)(=O)=O)nc(-c2ccc(F)cc2)c1/C=C/C(O)CC(O)CC(=O)O` (centres undefined), the result was inactive.

`CCOC(=O)CCC(=O)O[C@H]1[C@H](O[C@@H]2[C@@H](C)[C@H](O[C@H]3C[C@@](C)(OC)[C@@H](O)[C@H](C)O3)[C@@H](C)C(=O)O[C@H](CC)[C@@](C)(O)[C@H](O)[C@@H](C)C(=O)[C@H](C)C[C@@]2(C)O)O[C@H](C)C[C@@H]1N(C)C`: the result was inactive.

On to `CCN1C(=O)NC(c2ccccc2)C1=O` (centres undefined), for which the result was inactive.

In the case of `O=C(O[C@H]1CN2CCC1CC2)N1CCc2ccccc2[C@@H]1c1ccccc1`, the concentration at half-maximal activity (AC50) is 7.94 µM (active).

Take `CCCC(C)(COC(N)=O)COC(N)=O`: the outcome was inactive.

Take `COc1cc([C@@H]2c3cc4c(cc3[C@@H](O[C@@H]3O[C@@H]5CO[C@@H](C)O[C@H]5[C@H](O)[C@H]3O)[C@H]3COC(=O)[C@H]23)OCO4)cc(OC)c1O`: the result was inactive.
